Sampled rows, rich in hits. Any-hit rate of the full collection: about 4.1%.
MazF activator: increases E. coli MazEF RNase cleavage of RNA | FAM/BHQ RNA-DNA oligo cleavage fluorescence, 5 h | activation, % at 20 µM | hit rate 0.32% among 350,000 | AID 504720; in the data active = activation above about 50%
Autofluor counter: compound fluorescence in toxin protease inhibitor counterscreen | compound autofluorescence counterscreen, microsphere flow cytometry; hits give high values | fluorescence intensity (no concentration beside the values) | hit rate 3.1% among 360,000 | AID 624483; in the data active = fluorescence intensity above about 16000; inconclusive = no clear call, values can overlap the other calls
BoNT A protease: blocks Botulinum neurotoxin A light chain protease. multiplex microsphere protease substrate cleavage, flow cytometry. inhibition, % at 10 µM. hit rate 0.17% among 360,000. AID 588499; note: plate controls were buffer without enzyme for full effect and enzyme alone for no effect
BoNT F protease: blocks Botulinum neurotoxin F light chain protease; Multiplex microsphere protease cleavage assay, flow cytometry; inhibition, % at 10 µM; hit rate 0.22% among 360,000; AID 588497; in the data active = inhibition above about 35%, passing the limit was not always enough; inconclusive = no clear call, values can overlap the other calls; note: plate controls were buffer without enzyme for full effect and enzyme alone for no effect
Anthrax LF inh2: blocks Bacillus anthracis lethal factor protease | P15917 | multiplex microsphere protease cleavage assay, LF | inhibition, % at 10 µM | hit rate 0.12% among 360,000 | AID 588501; note: plate controls were buffer without enzyme for full effect and enzyme alone for no effect
VHR inh abs: DUSP3 (human) phosphatase inhibition; inhibition, % at 13.3 µM; P51452; recombinant VHR phosphatase, pNPP absorbance; AID 1654; hit rate 0.52% among 290,000; in the data active = inhibition above about 50%
Numbers without * were called inactive; ? = inconclusive; nt = no result shown. Cut-off read from the data, not from the text of the source, unless noted: active = inhibition above about 30%; inconclusive = no clear call, values can overlap the other calls; inactive = below that.

SMILES	MazF activator	Autofluor counter	BoNT A protease	BoNT F protease	Anthrax LF inh2	VHR inh abs
COC(=O)c1ccc(N2CCN(C)CC2)c(NC(=O)c2sc3ccccc3c2Cl)c1	40	5014	-6	13	-10	nt
CCc1ccc(N(CC(=O)N2CCCC2)S(C)(=O)=O)cc1	-16	3051	0	-1	0	nt
Cc1cc(C)c(NC(=O)CN2CCN(C)CC2)c(C)c1	13	4630	-2	-12	-9	-13
COc1ccc(NC(=O)NCc2ccncc2)c(OC)c1	-4	22838*	?	-5	-3	21
COc1ccc(COC(=O)CCCN=C2NS(=O)(=O)c3ccccc32)cc1F	-2	3093	0	0	-5	nt
CSc1nc(=O)n2cccc(C)c2n1	1	21767*	-5	-5	-1	-4
CCOC(=O)NC1(C(F)(F)F)NC(=O)N(Cc2ccco2)C1=O (stereo not drawn)	10	16624*	?	0	2	16
CCCCSc1cc(=O)n(-c2ccccc2)nc1C(=O)OCC	2	23302*	-2	-4	0	7
CC1Oc2ccccc2N(CC(=O)N2CCCc3ccccc32)C1=O (stereo not drawn)	-12	18633*	11	13	-16	25
CCOC(=O)c1c(-c2ccccc2)csc1NC(=O)c1ccc(N2C(=O)CCC2=O)cc1	0	22792*	1	1	1	-29
Cc1cnc(C(=O)OCC(=O)N2CCC(C)CC2)cn1	0	5548	-1	-14	0	nt
COC(=O)Cn1cc(C=C2C(=O)NC(=O)NC2=O)c2ccccc21	-231	3011	0	42*	12	4
COc1ccc(C(=O)COC(=O)COc2cc(C)cc(C)c2)cc1	1	4467	2	-1	-3	2
O=C1Nc2cc(C(=O)N3CCN(c4ccccn4)CC3)ccc2S/C1=C\c1ccccc1	1	5077	0	0	2	-20
S=c1[nH]c2ccc3ccccc3c2[nH]1	0	2543	0	2	0	53*
Cc1nc(-c2c(C(F)(F)F)noc2-c2ccc(O)cc2O)cs1	-1	17928*	?	-9	-2	10
COc1cccc(NC(=O)CN2CCC(NC(=O)c3ccccc3C)CC2)c1	0	3839	-1	-5	-7	nt
Cn1nccc1C(=O)OCC(=O)Nc1nc(-c2ccccc2)cs1	-2	22484*	?	1	0	-21
O=C(O)c1ccc(Cl)c(S(=O)(=O)Nc2ccccc2Cc2ccccc2)c1	5	5771	0	0	1	-5
CCOC(=O)c1ccc(N=C2NC(=O)CS2)cc1	4	23536*	-2	1	-2	0
Cc1ccc(C)c(-n2nnnc2SCC(=O)NCCC2=CCCCC2)c1	-3	16990*	0	-2	-2	-8
CCOc1ccc(NC(=O)Cn2nnc(-c3ccc(C(N)=O)cc3)n2)cc1S(=O)(=O)N1CCCC1	-2	4441	1	-7	-3	nt
CCc1nc2ccccc2c(C(=O)O)c1C	8	22245*	3	4	4	6
N#Cc1ccc(C(=O)Nc2ccc(N3CCN(C(=O)c4ccco4)CC3)cc2)c(F)c1	49	24354*	-2	-7	0	21
N/C(=N\OC(=O)c1ccc(Cl)c([N+](=O)[O-])c1)c1ccccc1	13	3228	5	63*	-11	9
SMILES	MazF activator	Autofluor counter	BoNT A protease	BoNT F protease	Anthrax LF inh2	VHR inh abs
CC(C)OCCCNC(=O)c1ccccc1NC(=O)C1=CSCCO1	-5	5397	2	9	-4	19
CCOC(=O)c1c(C)n(Cc2ccccc2)c2ccc(O)cc12	11	3195	0	-5	-4	3
Cc1cc(=O)oc2cc(OC(=O)CCN3C(=O)c4ccccc4C3=O)ccc12	4	22230*	2	2	-4	-6
C1CCC(n2nnnc2CN2CCCC2)CC1	2	23839*	-1	-3	0	10
NC(=O)CSc1nnc(-c2ccc(S(=O)(=O)N3CCCC3)cc2)n1Cc1ccco1	-4	19668*	4	3	0	14
CN1CCN(c2ccccc2NC(=O)c2ccc(-c3ccccc3[N+](=O)[O-])o2)CC1	0	4269	1	0	?	14
CCOc1ccccc1NC(=O)c1ccccc1N(C)S(C)(=O)=O	1	4808	0	-5	0	-2
CC1(C)Cc2cccc(OCC(=O)Nc3ccccc3N3CCOCC3)c2O1	9	16540*	0	2	-2	-7
COc1ccc(C=NCC2COc3ccccc3O2)cc1OC (stereo not drawn)	0	10823	0	-5	5	8
CC(=NCCN1CCCCC1)c1c(O)n(-c2ccc(Cl)cc2)c(=O)[nH]c1=O	1	24548*	-5	-5	-4	21
CN=C1SC(CC(=O)Nc2ccc(N3CCOCC3)cc2)C(=O)N1C (stereo not drawn)	5	25216*	?	-8	-1	-5
O=C(CSCC(=O)Nc1ccccc1)N/N=C/c1c(O)ccc2ccccc12	86*	23512*	5	-2	6	6
Nc1ccccc1-c1nc2ccccc2s1	3	3215	3	-1	-1	12
C(#Cc1ccc(C#CCN2CCOCC2)cc1)CN1CCOCC1	4	17459*	-2	-3	-2	3
c1ccc(COc2ccc(CNCc3cccnc3)cc2)cc1	7	4133	-1	-12	-5	30
COc1ccc(/C=C2/SC(=O)N(NS(=O)(=O)c3ccccc3)C2=S)cc1OC	3	21520*	6	4	-9	17
Cc1ccc(Sc2ccc(NC(=O)c3ccc(S(C)(=O)=O)cc3Cl)cc2)cc1	-3	21237*	?	-1	-9	25
CC(C)N(C(=O)[C@H]1C[C@H](CC(=O)NCc2ccco2)C(=O)N2CCc3c([nH]c4ccc(Cl)cc34)[C@]12C)C(C)C	4	4145	0	5	2	nt
O=C1SC(SCc2ccccc2)=N/C1=C\c1ccc(C(=O)O)cc1	-28	3306	-1	-4	-1	7
CCCNC(=O)C(Cc1ccc(I)cc1)NC(=O)c1ccc(C#N)cc1 (stereo not drawn)	6	4067	0	-1	-1	nt
CC[C@@]1(C(=O)OC)N[C@H](CN(C)C(=O)Nc2ccccc2)[C@@H]2C(=O)N(Cc3ccccc3)C(=O)[C@@H]21	5	3321	0	-4	-10	nt
CC(=O)Nc1ccc2c(c1)ncn2-c1ccccc1	7	4327	0	6	14	13
CSCC[C@H](NC(=O)OC(C)(C)C)C(=O)N1CCC(C(=O)N[C@@H](C)C(=O)O)CC1	-2	20586*	?	0	0	32

Source: PubChem (several laboratories)
